The source made the active and inactive calls.
Experiments:
[1] = test system: PRMT1 (protein arginine N-methyltransferase 1); test: small molecules binding arginine methyltransferase PRMT1 – biochemical, small-molecule microarray, 635 nm fluorescence, primary screen (AID 1088); conditions: higher = more signal;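 also: binding of Prmt1 protein to compounds spotted on small-molecule microarray slides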
[2] = growth effects on S. cerevisiae YJM789 – YJM789 clinical isolate, OD600, 24 h, basal, primary screen (AID 1089); conditions: higher = more signal, called active from +8 up or from −8 down;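 also: growth of clinical yeast isolate S. cerevisiae YJM 789 seeded 1000 cells per well; test concentration not given here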
[3] = S. pombe growth modifiers, basal conditions – strain 972, OD600, 24 h, no modulator, primary screen (AID 1090);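 also: basal condition with compound alone and no growth modifier present; test concentration not given here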; conditions: S. pombe 972 growth, higher = more signal, called active from +8 up or from −8 down
[4] = budding yeast growth modifiers under rapamycin – strain BY4716, OD600, 96 h, primary screen (AID 1091); also: test concentration not given here; conditions: S. cerevisiae BY4716 + rapamycin, higher = more signal, called active from +8 up or from −8 down
[5] = biological target: Torsin-1A-interacting protein 2 (Homo sapiens) (UniProt Q8NFQ8); test: small molecules binding lysate-expressed LULL1 – cell lysate, human LULL1 lysate, 635/667 nm fluorescence, primary screen (AID 1092); conditions: small-molecule microarray, hLULL1 lysate binding, 635 nm fluorescence; higher = more signal;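 also: probe is lysate of COS7 cells overexpressing human LULL1; score merges per-feature 667 nm fluorescence with signal-to-noise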
[6] = optical density change of DRC41 E. coli – strain DRC41, OD650, 24 h, E. coli filamentation project, primary screen (AID 1093);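 also: MC1000 strain lacking acrAB efflux and sulA so SOS filamentation is blocked; test concentration not given here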; conditions: E. coli DRC41 growth, higher = more signal, called active from +8 up or from −8 down
[7] = probe aLefty2 binding to arrayed compounds – biochemical, biotinylated probe, 635/667 nm fluorescence, primary screen (AID 1094); conditions: small-molecule microarray, higher = more signal;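 also: score merges spot fluorescence near 667 nm with spot signal-to-noise ratio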
[8] = test system: Noggin (protein binding on small-molecule microarray); test: small molecules binding Noggin protein – biochemical, 635/667 nm fluorescence, primary screen (AID 1095); conditions: 635 nm fluorescence, higher = more signal;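 also: score merges 667 nm feature fluorescence with signal to noise over triplicate slides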
[9] = biological target: Neurogenic locus notch homolog protein 3 (Homo sapiens) (UniProt Q9UM47); test: small molecules binding NOTCH3 protein – biochemical, 635/667 nm fluorescence, primary screen (AID 1096); conditions: small-molecule microarray, 635 nm fluorescence, higher = more signal
[10] = probe aEGFR binding to arrayed compounds – biochemical, biotinylated probe, 635/667 nm fluorescence, primary screen (AID 1097); conditions: small-molecule microarray, higher = more signal;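 also: probe is a biotinylated anti-EGFR antibody binding compounds printed on slides; score combines fluorescence near 667 nm and signal to noise of each spot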

Sequence of Torsin-1A-interacting protein 2 (Homo sapiens) (Q8NFQ8 whole entry, looked up): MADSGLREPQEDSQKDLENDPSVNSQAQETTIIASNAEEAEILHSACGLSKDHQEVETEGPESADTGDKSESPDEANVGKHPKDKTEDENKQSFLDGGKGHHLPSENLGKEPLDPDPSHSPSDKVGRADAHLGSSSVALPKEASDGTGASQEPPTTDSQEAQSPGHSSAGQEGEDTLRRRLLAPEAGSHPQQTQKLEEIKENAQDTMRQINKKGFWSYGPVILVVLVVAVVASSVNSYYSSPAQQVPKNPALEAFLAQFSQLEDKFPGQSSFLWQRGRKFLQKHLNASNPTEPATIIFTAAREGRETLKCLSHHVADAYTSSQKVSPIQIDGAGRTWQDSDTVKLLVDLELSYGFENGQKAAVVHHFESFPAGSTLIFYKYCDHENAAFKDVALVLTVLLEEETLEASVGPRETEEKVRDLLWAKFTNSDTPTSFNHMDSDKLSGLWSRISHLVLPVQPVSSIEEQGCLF
Sequence of Neurogenic locus notch homolog protein 3 (Homo sapiens) (Q9UM47 whole entry, looked up): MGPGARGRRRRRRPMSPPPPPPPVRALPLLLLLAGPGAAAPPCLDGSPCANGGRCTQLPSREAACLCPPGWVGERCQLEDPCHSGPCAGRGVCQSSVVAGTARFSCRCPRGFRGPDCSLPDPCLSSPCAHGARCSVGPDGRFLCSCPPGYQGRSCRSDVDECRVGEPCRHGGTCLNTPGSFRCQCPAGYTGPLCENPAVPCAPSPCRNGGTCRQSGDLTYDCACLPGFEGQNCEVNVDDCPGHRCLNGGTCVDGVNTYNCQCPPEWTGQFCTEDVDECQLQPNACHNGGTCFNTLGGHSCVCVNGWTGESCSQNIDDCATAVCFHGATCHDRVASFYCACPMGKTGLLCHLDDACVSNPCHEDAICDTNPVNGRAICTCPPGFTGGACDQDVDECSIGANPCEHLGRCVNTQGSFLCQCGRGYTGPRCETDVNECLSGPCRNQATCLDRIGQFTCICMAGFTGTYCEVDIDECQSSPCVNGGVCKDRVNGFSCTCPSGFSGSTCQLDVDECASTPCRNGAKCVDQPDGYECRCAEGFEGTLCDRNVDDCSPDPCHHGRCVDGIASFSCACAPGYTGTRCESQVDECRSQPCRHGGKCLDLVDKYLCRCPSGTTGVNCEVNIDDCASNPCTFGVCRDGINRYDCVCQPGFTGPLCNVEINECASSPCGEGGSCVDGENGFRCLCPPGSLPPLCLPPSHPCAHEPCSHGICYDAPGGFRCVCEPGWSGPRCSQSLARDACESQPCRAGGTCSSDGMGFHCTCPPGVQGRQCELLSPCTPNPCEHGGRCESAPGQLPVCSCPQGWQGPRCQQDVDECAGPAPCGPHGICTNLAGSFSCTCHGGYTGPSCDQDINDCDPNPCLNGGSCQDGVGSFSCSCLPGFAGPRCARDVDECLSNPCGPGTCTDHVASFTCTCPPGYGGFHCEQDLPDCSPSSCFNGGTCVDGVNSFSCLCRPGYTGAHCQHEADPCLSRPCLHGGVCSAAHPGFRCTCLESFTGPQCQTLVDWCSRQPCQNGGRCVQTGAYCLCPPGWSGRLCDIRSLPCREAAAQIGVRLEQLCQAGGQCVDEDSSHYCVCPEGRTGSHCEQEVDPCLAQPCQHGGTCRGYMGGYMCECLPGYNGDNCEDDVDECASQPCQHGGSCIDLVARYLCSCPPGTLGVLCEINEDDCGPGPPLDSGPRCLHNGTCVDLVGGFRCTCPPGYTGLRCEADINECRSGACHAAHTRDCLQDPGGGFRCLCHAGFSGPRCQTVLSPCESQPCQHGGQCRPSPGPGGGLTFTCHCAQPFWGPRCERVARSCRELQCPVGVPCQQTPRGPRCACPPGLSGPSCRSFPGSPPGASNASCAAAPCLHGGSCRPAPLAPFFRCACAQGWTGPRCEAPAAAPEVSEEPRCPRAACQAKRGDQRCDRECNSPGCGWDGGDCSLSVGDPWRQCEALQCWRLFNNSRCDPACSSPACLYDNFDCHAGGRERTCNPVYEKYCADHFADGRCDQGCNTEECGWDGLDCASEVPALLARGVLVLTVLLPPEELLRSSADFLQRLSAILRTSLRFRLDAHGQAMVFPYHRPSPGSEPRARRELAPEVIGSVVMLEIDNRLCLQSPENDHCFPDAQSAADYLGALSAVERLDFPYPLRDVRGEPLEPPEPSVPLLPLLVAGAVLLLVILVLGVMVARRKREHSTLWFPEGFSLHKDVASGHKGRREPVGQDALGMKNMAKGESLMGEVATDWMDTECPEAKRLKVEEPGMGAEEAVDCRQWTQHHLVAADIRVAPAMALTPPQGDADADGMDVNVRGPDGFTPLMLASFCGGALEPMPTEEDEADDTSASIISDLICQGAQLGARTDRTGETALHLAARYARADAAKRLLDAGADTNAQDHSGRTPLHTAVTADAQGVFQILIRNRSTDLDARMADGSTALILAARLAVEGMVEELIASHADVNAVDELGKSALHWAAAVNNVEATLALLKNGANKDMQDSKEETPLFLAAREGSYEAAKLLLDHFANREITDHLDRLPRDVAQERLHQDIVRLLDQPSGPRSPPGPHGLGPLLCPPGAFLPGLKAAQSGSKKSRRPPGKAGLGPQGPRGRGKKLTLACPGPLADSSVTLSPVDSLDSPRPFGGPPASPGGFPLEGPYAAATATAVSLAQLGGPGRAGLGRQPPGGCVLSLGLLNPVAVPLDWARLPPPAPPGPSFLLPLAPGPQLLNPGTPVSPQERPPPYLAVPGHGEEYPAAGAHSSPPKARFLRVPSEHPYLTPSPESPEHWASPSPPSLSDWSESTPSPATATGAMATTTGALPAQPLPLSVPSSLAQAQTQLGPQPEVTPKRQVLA

Row | SMILES | composite z-score [1] | z-score [2] | z-score [3] | z-score [4] | composite z-score [5] | z-score [6] | composite z-score [7] | composite z-score [8] | composite z-score [9] | composite z-score [10]
1 | COCC(=C=CC[C@@H](O)c1cccc(OCCO)c1)C[C@@H](O)c1ccccn1 | 0.523 | 1.09 (inactive) | -0.416 (inactive) | -0.648 (inactive) | 1.12 | 0.257 (inactive) | -0.193 | 0.657 | 0.599 | -0.137
2 | COC(=O)[C@@]1(Cc2ccc(OC)cc2)[C@@H]2C(=CC(=O)[C@H]2CC(=O)C(=O)N2CCCC2)CN1C(=O)c1ccccc1 | -1.55 | 0.201 (inactive) | 0.097 (inactive) | 0.176 (inactive) | 2.99 | 0.355 (inactive) | 0.336 | 0.0255 | 0.735 | 0.386
3 | COC(=O)[C@@]1(Cc2ccccc2)[C@H]2c3cc(C(=O)N(C)C)n(Cc4ccsc4Br)c3C[C@H]2CN1C(=O)c1ccccc1 | -0.481 | 1.04 (inactive) | 1.17 (inactive) | 2.66 (inactive) | 3.32 | 0.166 (inactive) | 0.313 | 0.0244 | 1.05 | 0.196
4 | CCOC(=O)C1=CC[C@@H](c2ccccc2)N(S(=O)(=O)c2ccc(C)cc2)[C@H]1c1ccccc1C | 0.473 | -0.602 (inactive) | 0.903 (inactive) | -0.3 (inactive) | 1.97 | -0.3 (inactive) | 0.066 | 0.72 | 0.913 | -0.0675
5 | COC(=O)[C@@]1(Cc2ccc(OC)cc2)[C@H]2c3cc(C(=O)N4CCCC4)n(Cc4ccc(O)c(OC)c4)c3C[C@H]2CN1C(=O)c1ccccc1 | -0.356 | 0.972 (inactive) | 1.19 (inactive) | 1.18 (inactive) | 3.39 | -0.456 (inactive) | 0.531 | -0.194 | 0.6 | 0.805
6 | O=C(c1ccccc1)N1C(=O)[C@@]2(Cc3ccccc31)N=C(c1ccc(OCCCO)cc1)O[C@H]2c1ccccc1 | 1.55 | -0.26 (inactive) | -1.23 (inactive) | 1.74 (inactive) | 2.59 | 0.0877 (inactive) | 0.384 | 0.487 | 1.09 | 0.291
7 | C=CCC(OC(C)=O)[C@@H]1[C@@H](N(Cc2ccc(-c3cccc(C(F)(F)F)c3)o2)C(=O)c2ccc(C)cc2)c2cc(OCCCO)ccc2N1C(=O)Cc1ccc2ccccc2c1 (stereo not given in full) | 0.0457 | 0.677 (inactive) | -0.0286 (inactive) | 0.303 (inactive) | -0.0958 | 1.6 (inactive) | -0.0674 | -0.408 | -0.624 | -0.108
8 | COCCCNC(=O)[C@@H]1c2ccccc2C(=O)N(Cc2ccccc2Cl)[C@H]1c1ccc(CO)cc1 | 1.53 | -0.103 (inactive) | -0.329 (inactive) | -0.59 (inactive) | 2.26 | 2.55 (inactive) | -0.101 | 0.522 | 0.388 | -0.13
9 | CC1(C)[C@@H]2CC(C(O)C3C=CC4C(=O)N(Cc5ccccc5)C(=O)C4N3n3cnnc3)=C[C@H]1C2 (stereo not given in full) | 1.29 | 0.0365 (inactive) | 1.57 (inactive) | 1.38 (inactive) | 3.12 | -0.117 (inactive) | 0.104 | 0.458 | 0.791 | 0.0564
10 | COc1cccc(-c2cccc(=O)o2)c1 | 0.274 | -1.24 (inactive) | -3.46 (inactive) | 1.42 (inactive) | -0.33 | 0.696 (inactive) | 0.716 | 0.335 | -0.476 | 0.08
11 | COCCOC(=O)N1C(=O)[C@@]2(c3cc(C#Cc4ccc(OC)cc4)ccc31)[C@H](c1ccccc1OCCO)N1[C@H](c3ccccc3)[C@H](c3ccccc3)OC(=O)[C@H]1[C@@H]2C(=O)NC[C@H](O)c1ccccc1 | 1.53 | 2.89 (inactive) | 2.09 (inactive) | 7.27 (inactive) | 2.86 | -0.0186 (inactive) | -0.0304 | 1.17 | 1.04 | -0.0267
12 | COC(=O)C(CC#Cc1ccc2c(c1)[C@]1(C(=O)N2)[C@H](c2ccc(OCCO)cc2)N2[C@H](c3ccccc3)[C@H](c3ccccc3)OC(=O)[C@H]2[C@@H]1C(=O)Nc1nc2ccccc2s1)C(=O)OC | 1.58 | 2.63 (inactive) | 2.22 (inactive) | 3.14 (inactive) | 2.45 | 2.13 (inactive) | -0.175 | 1.41 | 1.09 | 0.0562
13 | COc1ccc([Si](C)(C)[C@@H]2[C@@H](CCO)O[C@]3(C(=O)N(Cc4ccc(N(C=O)c5ccccc5)cc4)c4ccccc43)[C@H]2C)cc1 | 0.883 | 1.47 (inactive) | 0.552 (inactive) | 25.3 (active) | 0.758 | 0.0689 (inactive) | 0.122 | 0.445 | 0.332 | -0.0466
